Experimental findings from PubChem BioAssay (NCATS) are described below.

Records with an inconclusive call do not appear. A call without a number means that no potency is given here. The source made the active and inactive calls. Calls come from the whole dose curve; as a rule, active = well fitted inhibition curve with a large enough effect; inconclusive = small, poorly fitted or top-dose-only effect; inactive = flat fitted curve, though single readings scatter.
Potency is the fitted concentration of half-maximal effect.

The assay is described as follows: P-glycoprotein substrates identified in KB-8-5-11 adenocarcinoma cell line, qHTS therapeutic library screen (AID 1346987). Note: nearly all actives have a fitted effect of over 65% in size. Conditions: KB-8-5-11 (P-gp overexpressing) viability, CellTiter-Glo, 72 h; series mostly up to 44.5 µM. The gist of the method: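 KB-8-5-11: colchicine-selected sub-line of KB-3-1 over-expressing P-gp; assay medium lacked colchicine. 72 h drug exposure at 37 degree C, CellTiter-Glo.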
For orientation: qHTS replaces the single test concentration by a dilution series.
Consider `Cc1cc(C)nc(NS(=O)(=O)c2ccc(NC(=S)NC(=O)COc3ccc(Br)cc3Cl)cc2)n1`, for which the Potency result is “inactive”.

In the case of `CC(C)CCC(=O)CC1c2ccccc2C(=O)N1c1ccc2ccc(Cl)nc2n1` (centres undefined), the Potency entry is “inactive”.

For `O=C(O)c1ccc(CN2CCC(CN[C@@H]3C[C@H]3c3ccccc3)CC2)cc1`, the Potency result was “inactive”.

Take `CC(C)[N+]1(C)C2CCC1CC(OC(=O)C(CO)c1ccccc1)C2` (centres undefined): the Potency result was “inactive”.

Take `C[S+](CC[C@H](N)C(=O)[O-])C[C@H]1O[C@@H](n2cnc3c(N)ncnc32)[C@H](O)[C@@H]1O` (some centres undefined): the Potency result was “inactive”.

For the compound `O=C(NCc1ccc(S(=O)(=O)c2cc(F)cc(F)c2)cc1)c1ccc2nccn2c1`, the Potency is 0.0184 µM (active).

`Cn1cncc1C(N)(c1ccc(Cl)cc1)c1ccc2c(c1)c(-c1cccc(Cl)c1)cc(=O)n2C` (centres undefined): the Potency was 3.26 µM (active).

Turning to `COc1ccc(-c2ccc3c(N4CCOCC4)nc(N4CC(C)OC(C)C4)nc3n2)cc1CO` (centres undefined), the Potency was 0.651 µM (active).

With `CCCNc1ccc2ncc(-c3ccc4[nH]ncc4c3)n2n1`, the Potency was 3.66 µM (active).

Turning to `OC[C@H]1O[C@@H](OCCc2ccc(O)cc2)[C@H](O[C@@H]2OC[C@](O)(CO)[C@H]2O)[C@@H](O)[C@@H]1O`, the Potency entry is “inactive”.

As to `COc1cc(/C=C/C(=O)O[C@H]2[C@H](O)[C@@H](CO)O[C@@]2(CO)O[C@H]2O[C@H](CO)[C@@H](O)[C@H](O)[C@H]2O)ccc1O`, the Potency entry was “inactive”.

With `CN(C)CCCCC(=O)Nc1ccc(NC(=S)NC(=O)c2ccc(C(C)(C)C)cc2)cc1`, the Potency is 13 µM (active).

As for `COC(=O)N(C)c1c(N)nc(-c2nn(Cc3ccccc3F)c3ncccc23)nc1N`, the Potency entry is “inactive”.

Turning to `CC(C)C(CO)Nc1nc(Nc2cc(N)cc(Cl)c2)c2ncn(C(C)C)c2n1` (centres undefined), the Potency is 7.31 µM (active).

Regarding `C[C@@H]1O[C@@H](O[C@H]2[C@H](O)[C@@H](O[C@@H]3O[C@H](CO)[C@@H](O)[C@H](O[C@@H]4O[C@H](CO)[C@@H](O)[C@H](O)[C@H]4O)[C@H]3O)[C@H](O[C@H]3CC[C@@]4(C)C(=CC[C@@H]5C4CC[C@@]4(C)C5C[C@@H]5OC6(CC[C@@](C)(CO[C@@H]7O[C@H](CO)[C@@H](O)[C@H](O)[C@H]7O)O6)[C@@H](C)[C@@H]54)C3)O[C@@H]2CO)[C@H](O)[C@H](O)[C@H]1O` (some centres undefined), the activity change, negative = cytotoxicity was 3.17% [at 9.29 µM] (inactive).

As to `C[C@@H]1[C@H]2[C@H](O[C@@H]3O[C@H](CO)[C@@H](O)[C@H](O)[C@H]3O)OC=C(C(=O)O)[C@H]2C[C@@H]1O`, the Potency entry was “inactive”.

Take `CCOc1cc(C(=O)N2CCC(N3CCN(C)CC3)CC2)ccc1Nc1ncc2c(n1)N(C1CCCC1)c1ccccc1C(=O)N2C`: the Potency is 13 µM (active).

As for `C=C(CO[C@@H]1O[C@H](CO[C@@H]2OC[C@](O)(CO)[C@H]2O)[C@@H](O)[C@H](O)[C@H]1O)C1Cc2cc(C(C)=O)ccc2O1` (some centres undefined), the Potency entry is “inactive”.

Consider `COc1c(/C=C/C(C)(C)O)ccc2c1C(=O)OCc1cc(C)cc(O)c1O2`, for which the Potency entry is “inactive”.

Take `COc1ccc(CNC(=O)c2sc3nc(C)cc(C)c3c2N)cc1`: the Potency result was “inactive”.

In the case of `COc1c2ccoc2cc2oc(CO[C@@H]3O[C@H](CO)[C@@H](O)[C@H](O)[C@H]3O)cc(=O)c12`, the Potency result was “inactive”.

On to `CN(C)c1nc(NC2CCC(NCCc3ccc(Br)cc3OC(F)(F)F)CC2)nc2ccccc12` (centres undefined), for which the Potency is 4.61 µM (active).

Turning to `C=C[C@H]1[C@H](O[C@@H]2O[C@H](CO)[C@@H](O)[C@H](O)[C@H]2O)OC=C(C(=O)OC)[C@H]1C/C=C(/C=O)[C@@H]1C(C(=O)OC)=CO[C@@H](O[C@@H]2O[C@H](CO)[C@@H](O)[C@H](O)[C@H]2O)[C@@H]1C=C`, the Potency result is “inactive”.

Take `COc1cc2oc(-c3ccc(O)cc3O)cc2c(OC)c1CC=C(C)C`: the Potency entry is “inactive”.

Take `C=C[C@H]1[C@H](O[C@@H]2O[C@H](CO)[C@@H](O)[C@H](O)[C@H]2O)OC=C(C(=O)OC)[C@H]1C[C@@H]1c2cc(O)c(O)cc2CCN1C(C)=O`: the Potency entry is “inactive”.

For `COCCN1CCN(Cc2ccc(-c3n[nH]c4c3C(=O)c3c(NC(=O)NN5CCOCC5)cccc3-4)cc2)CC1`, the Potency was 2.59 µM (active).

For `Nc1nc2c(ncn2[C@@H]2O[C@H](CO)[C@@H](O)[C@H]2O)c(=O)[nH]1`, the Potency result is “inactive”.

On to `O=C(Nc1ccc(Cl)cc1F)c1ccccc1O`, for which the Potency was 7.31 µM (active).

`CCOc1ccc(NC(=S)N2CCC(C(O)(c3ccccc3)c3ccccc3)CC2)cc1`: the Potency entry is “inactive”.

For the compound `CC1(C(=O)O)CCCC2(C)C3=CCC4CC3(CCC12)CC4CO` (centres undefined), the Potency entry was “inactive”.

On to `CC(=O)N[C@H]1[C@H](O[C@H]2CC[C@@]3(C)C(CC[C@]4(C)C3CC=C3C5CC(C)(C)CC[C@]5(C(=O)O)[C@H](O)C[C@]34C)C2(C)C)O[C@H](CO[C@@H]2OC[C@H](O)[C@H](O)[C@H]2O[C@@H]2OC[C@@H](O)[C@H](O)[C@H]2O)[C@@H](O)[C@@H]1O` (some centres undefined), for which the activity change, negative = cytotoxicity is 5.39% [at 9.29 µM] (inactive).

Turning to `C=C1C(O)C(O)C2(CC3C(C)=CCC4C(C)(CO)CCCC34C)OC2C1O` (centres undefined), the Potency entry was “inactive”.

`CN(C)C1CCN(C(=O)c2ccc(NC(=O)Nc3ccc(-c4nc(N5CCOCC5)nc(N5CCOCC5)n4)cc3)cc2)CC1`: the Potency entry was “inactive”.

Take `NC(=O)c1cnc(NCCc2ccc(O)c(Cl)c2)nc1NCc1ccccc1`: the Potency is 10.3 µM (active).

Take `Nc1nc2c(c(N3CCNCC3)n1)CCC1=C2[C@@H]2CCCC[C@@H]2O1`: the Potency result is “inactive”.

For `O=C(C(c1ccccc1)c1ccccc1)N1CCN(CC(O)COc2cccc3ncccc23)CC1` (centres undefined), the Potency result is “inactive”.

For `CC(C)CC1NC(=O)C2CC3(O)c4ccccc4NC3N2C1=O` (centres undefined), the Potency entry was “inactive”.

For `CCCCOC(=O)NC(=O)C1c2ccccc2Oc2ccccc21`, the Potency entry is “inactive”.

Turning to `CC1CCCCN1S(=O)(=O)c1ccc(N2CCCC2=O)cc1` (centres undefined), the Potency result is “inactive”.
